From publication PMC11006913

Molecular target: T1, NKX2-6 (Homo sapiens, UniProt A6NCS4 118-204, R150C)
T1 sequence: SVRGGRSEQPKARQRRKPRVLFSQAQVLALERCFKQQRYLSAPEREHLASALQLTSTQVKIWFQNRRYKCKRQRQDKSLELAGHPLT
Assay: PBM; 200 nM protein, PBS
Settings: dsDNA, one strand shown

Sequence | binding signal
AGGCAGTC | 9.73 upbm affinity estimate (log intensity, higher = more binding, comparable within an allelic series)
ATCACCCG | 9.63 upbm affinity estimate (log intensity, higher = more binding, comparable within an allelic series)
AGAGTGGC | 10.9 upbm affinity estimate (log intensity, higher = more binding, comparable within an allelic series)
GGTCAGAC | 9.52 upbm affinity estimate (log intensity, higher = more binding, comparable within an allelic series)
CACTCGTC | 10.8 upbm affinity estimate (log intensity, higher = more binding, comparable within an allelic series)
AAGAGTAG | 10.8 upbm affinity estimate (log intensity, higher = more binding, comparable within an allelic series)
CTACCGGC | 9.49 upbm affinity estimate (log intensity, higher = more binding, comparable within an allelic series)
CGCGGGCA | 9.67 upbm affinity estimate (log intensity, higher = more binding, comparable within an allelic series)
CAGCCCTG | 9.44 upbm affinity estimate (log intensity, higher = more binding, comparable within an allelic series)
GAGTCTGC | 9.64 upbm affinity estimate (log intensity, higher = more binding, comparable within an allelic series)
ATACTTGG | 10.8 upbm affinity estimate (log intensity, higher = more binding, comparable within an allelic series)
CAAGTGGA | 11.6 upbm affinity estimate (log intensity, higher = more binding, comparable within an allelic series)
CACAGGCG | 9.43 upbm affinity estimate (log intensity, higher = more binding, comparable within an allelic series)
ACCGGTGG | 9.26 upbm affinity estimate (log intensity, higher = more binding, comparable within an allelic series)
CATGCCGG | 9.42 upbm affinity estimate (log intensity, higher = more binding, comparable within an allelic series)
CTCTTGAC | 11.2 upbm affinity estimate (log intensity, higher = more binding, comparable within an allelic series)
TCACTCAA | 10.9 upbm affinity estimate (log intensity, higher = more binding, comparable within an allelic series)
CCCAGGGG | 9.24 upbm affinity estimate (log intensity, higher = more binding, comparable within an allelic series)
GGTCAACC | 9.62 upbm affinity estimate (log intensity, higher = more binding, comparable within an allelic series)
CCCTGCCA | 9.63 upbm affinity estimate (log intensity, higher = more binding, comparable within an allelic series)

Sequence | binding signal
AGAGTGGA | 11 upbm affinity estimate (log intensity, higher = more binding, comparable within an allelic series)
AACGGGAC | 9.62 upbm affinity estimate (log intensity, higher = more binding, comparable within an allelic series)
CAGACGCC | 9.62 upbm affinity estimate (log intensity, higher = more binding, comparable within an allelic series)
CCCGCAGC | 9.3 upbm affinity estimate (log intensity, higher = more binding, comparable within an allelic series)
CGCCTACA | 9.72 upbm affinity estimate (log intensity, higher = more binding, comparable within an allelic series)
ACCGTGGA | 9.56 upbm affinity estimate (log intensity, higher = more binding, comparable within an allelic series)
AGGCACCC | 9.55 upbm affinity estimate (log intensity, higher = more binding, comparable within an allelic series)
ATACTTTG | 10.7 upbm affinity estimate (log intensity, higher = more binding, comparable within an allelic series)
GCAGCACC | 9.59 upbm affinity estimate (log intensity, higher = more binding, comparable within an allelic series)
CACGCCAG | 9.43 upbm affinity estimate (log intensity, higher = more binding, comparable within an allelic series)
CCCCGTTC | 9.42 upbm affinity estimate (log intensity, higher = more binding, comparable within an allelic series)
CCCCAACC | 9.37 upbm affinity estimate (log intensity, higher = more binding, comparable within an allelic series)
GCCGTGAA | 9.62 upbm affinity estimate (log intensity, higher = more binding, comparable within an allelic series)
GTAAGTAC | 11.7 upbm affinity estimate (log intensity, higher = more binding, comparable within an allelic series)
CAAAGTGC | 11 upbm affinity estimate (log intensity, higher = more binding, comparable within an allelic series)
CACTTGTC | 11.4 upbm affinity estimate (log intensity, higher = more binding, comparable within an allelic series)
CCGGACCC | 9.31 upbm affinity estimate (log intensity, higher = more binding, comparable within an allelic series)
ACCCGGCA | 9.55 upbm affinity estimate (log intensity, higher = more binding, comparable within an allelic series)
AAGCCCCC | 9.33 upbm affinity estimate (log intensity, higher = more binding, comparable within an allelic series)
